From PubChem BioAssay (NCI)
The panel holds about 79,000 compounds, 15% with a hit somewhere; the sample as a whole holds those more often. A number with no mark means an inactive call. The source made the active and inactive calls. Cut-off read from the data, not from the text of the source: active = growth inhibition above about 70%; inactive = the rest.

Key:
[1] = NCI Yeast Anticancer Drug Screen. Data for the rad52 strain (AID 147);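 note: 0% = growth of vehicle-treated control cultures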; conditions: S. cerevisiae rad52 mutant growth inhibition, hits give high values
Summary of the method: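 Here a repair-compromised yeast strain receives each compound; its growth is then quantified and normalised to vehicle-only controls.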

[2] = NCI Yeast Anticancer Drug Screen. Data for the wt1 strain (AID 149);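 note: 0% = growth of vehicle-treated wt1 cultures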; conditions: S. cerevisiae wt1 strain (SPY 50644) growth inhibition, hits give high values
Summary of the method: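 Using yeast strain wt1, compound-induced growth inhibition was determined against vehicle-treated cultures.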

[3] = NCI Yeast Anticancer Drug Screen. Data for the rad50EPP+ strain (AID 151);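 note: 0% = growth of vehicle-treated control cultures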; conditions: S. cerevisiae rad50 mutant strain, hits give high values
Summary of the method: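 Read-out is yeast growth inhibition relative to vehicle; cells used were the rad50EPP+ strain.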

[4] = NCI Yeast Anticancer Drug Screen. Data for the mgt1 strain (AID 153); conditions: S. cerevisiae mgt1 mutant growth inhibition, hits give high values
Summary of the method: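 Measured: inhibition of mgt1 yeast growth by compound, normalized to vehicle-treated cultures.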

[5] = NCI Yeast Anticancer Drug Screen. Data for the rad50 strain (AID 155);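 note: 0% = growth of vehicle-only cultures of the same strain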; conditions: S. cerevisiae rad50 strain growth inhibition, hits give high values
Summary of the method: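 Relative growth inhibition (compound vs vehicle) was measured in yeast with a defined repair-gene alteration.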

[6] = NCI Yeast Anticancer Drug Screen. Data for the mec2-1 strain (AID 157); conditions: S. cerevisiae mec2-1 strain, hits give high values
Summary of the method: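 Using mec2-1 yeast: add compound, measure growth, express inhibition versus vehicle-treated cultures.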

[7] = NCI Yeast Anticancer Drug Screen. Data for the rad14 strain (AID 159);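 note: 0% = growth of vehicle-treated control cultures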; conditions: S. cerevisiae rad14 strain growth inhibition, hits give high values
Summary of the method: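 Screen for anticancer potential: a yeast strain altered in DNA damage repair is grown with compound, and reduced growth is quantified against vehicle controls.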

[8] = NCI Yeast Anticancer Drug Screen. Data for the sgs1 mgt1 strain (AID 161);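 note: 0% = growth of cultures given vehicle only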; conditions: S. cerevisiae sgs1 mgt1 strain, hits give high values
Summary of the method: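 Yeast cells carrying a defined DNA-repair defect were exposed to test compounds. Growth inhibition was measured relative to vehicle-treated controls.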

[9] = NCI Yeast Anticancer Drug Screen. Data for the cln2 rad14 strain (AID 165);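 note: 0% = growth equal to vehicle treated cultures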; conditions: S. cerevisiae cln2 rad14 strain, hits give high values
Summary of the method: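 Yeast strain cln2 rad14, bearing defects in cell cycle control and DNA repair, serves as the test system; values reflect growth inhibition compared with vehicle.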

[10] = NCI Yeast Anticancer Drug Screen. Data for the bub3 strain (AID 167); conditions: S. cerevisiae bub3 mutant strain, hits give high values
Summary of the method: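 Screening used yeast with an engineered genetic alteration affecting cell cycle control. Compound-exposed cultures were compared with vehicle cultures, and reduced growth was taken as inhibition.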

[11] = NCI Yeast Anticancer Drug Screen. Data for the wt2 strain (AID 169);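 note: 0% = growth of vehicle-treated yeast cultures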; conditions: S. cerevisiae wt2 strain growth inhibition, hits give high values
Summary of the method: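 Treated yeast vs. vehicle-treated yeast: growth inhibition determined.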

[12] = NCI Yeast Anticancer Drug Screen. Data for the mlh1 strain (AID 171);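 note: 0% = growth of vehicle-treated control cultures of the same strain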; conditions: S. cerevisiae mlh1 strain growth inhibition, hits give high values
Summary of the method: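 A yeast strain with a defined genetic lesion serves as the test organism. Cultures receive compound or vehicle, and growth is measured.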

[13] = NCI Yeast Anticancer Drug Screen. Data for the sgs1 strain (AID 173);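 note: 0% = growth of vehicle-only control cultures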; conditions: S. cerevisiae sgs1 mutant, hits give high values
Summary of the method: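 A genetically defined yeast mutant is incubated with the test compound, and its growth is compared to that of the same strain given vehicle.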

[14] = NCI Yeast Anticancer Drug Screen. Data for the mlh1 rad18 strain (AID 175); conditions: S. cerevisiae mlh1 rad18 strain growth inhibition, hits give high values
Summary of the method: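 Steps: expose repair-defective yeast to compound; measure growth; express inhibition against vehicle-treated controls.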

[15] = NCI Yeast Anticancer Drug Screen. Data for the rad18 strain (AID 177); conditions: S. cerevisiae rad18 mutant growth inhibition, hits give high values
Summary of the method: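 Measured value is growth inhibition of a yeast strain bearing a DNA repair alteration, referenced to vehicle-treated cells.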

[16] = at 5.0 µM (retest, dose inferred, filed as 0.5)
[17] = at 50.0 µM (retest, dose inferred, filed as 5.0)

SMILES: CCCCS(=O)(=O)Nc1ccc(Nc2c3ccccc3nc3ccccc23)c(OC)c1
- growth inhibition ([1]; at 1.2 µM): 54%
- growth inhibition ([1]; at 3.7 µM): 80% (active)
- growth inhibition ([1]; at 11.0 µM): 90% (active)
- growth inhibition ([1]; at 33.0 µM): 93% (active)
- growth inhibition ([1]; at 100.0 µM): 96% (active)
- growth inhibition ([2]; at 1.2 µM): -38%
- growth inhibition ([2]; at 3.7 µM): -34%
- growth inhibition ([2]; at 11.0 µM): -36%
- growth inhibition ([2]; at 33.0 µM): 44%
- growth inhibition ([2]; at 100.0 µM): 96% (active)
- growth inhibition ([3]; at 1.2 µM): -20%
- growth inhibition ([3]; at 3.7 µM): -11%
- growth inhibition ([3]; at 11.0 µM): 10%
- growth inhibition ([3]; at 33.0 µM): 53%
- growth inhibition ([3]; at 100.0 µM): 81% (active)
- growth inhibition ([4]; at 1.2 µM): -49%
- growth inhibition ([4]; at 3.7 µM): -46%
- growth inhibition ([4]; at 11.0 µM): -33%
- growth inhibition ([4]; at 33.0 µM): 64%
- growth inhibition ([4]; at 100.0 µM): 96% (active)
- growth inhibition ([5]; at 1.2 µM): 39%
- growth inhibition ([5]; at 3.7 µM): 78% (active)
- growth inhibition [5, 16]: 86% (active)
- growth inhibition ([5]; at 11.0 µM): 89% (active)
- growth inhibition ([5]; at 33.0 µM): 94% (active)
- growth inhibition [5, 17]: 98% (active)
- growth inhibition ([5]; at 50.0 µM): 45%
- growth inhibition ([5]; at 100.0 µM): 96% (active)
- growth inhibition ([6]; at 1.2 µM): -29%
- growth inhibition ([6]; at 3.7 µM): -9%
- growth inhibition [6, 16]: 15%
- growth inhibition ([6]; at 11.0 µM): 37%
- growth inhibition ([6]; at 33.0 µM): 91% (active)
- growth inhibition [6, 17]: 98% (active)
- growth inhibition ([6]; at 50.0 µM): 47.5%
- growth inhibition ([6]; at 100.0 µM): 98% (active)
- growth inhibition ([7]; at 1.2 µM): -31%
- growth inhibition ([7]; at 3.7 µM): -25%
- growth inhibition ([7]; at 11.0 µM): -9%
- growth inhibition ([7]; at 33.0 µM): 79% (active)
- growth inhibition ([7]; at 100.0 µM): 96% (active)
- growth inhibition [8, 16]: 44%
- growth inhibition [8, 17]: 99% (active)
- growth inhibition ([8]; at 50.0 µM): 84% (active)
- growth inhibition [9, 16]: 25%
- growth inhibition [9, 17]: 95% (active)
- growth inhibition ([9]; at 50.0 µM): 77% (active)
- growth inhibition ([10]; at 1.2 µM): -53%
- growth inhibition ([10]; at 3.7 µM): -63%
- growth inhibition [10, 16]: 43%
- growth inhibition ([10]; at 11.0 µM): -35%
- growth inhibition ([10]; at 33.0 µM): 60%
- growth inhibition [10, 17]: 96% (active)
- growth inhibition ([10]; at 50.0 µM): 76.9% (active)
- growth inhibition ([10]; at 100.0 µM): 96% (active)
- growth inhibition ([11]; at 1.2 µM): -13%
- growth inhibition ([11]; at 3.7 µM): -22%
- growth inhibition ([11]; at 11.0 µM): -13%
- growth inhibition ([11]; at 33.0 µM): 41%
- growth inhibition ([11]; at 100.0 µM): 93% (active)
- growth inhibition ([12]; at 1.2 µM): -58%
- growth inhibition ([12]; at 3.7 µM): -43%
- growth inhibition ([12]; at 11.0 µM): -29%
- growth inhibition ([12]; at 33.0 µM): 73% (active)
- growth inhibition ([12]; at 100.0 µM): 97% (active)
- growth inhibition ([13]; at 1.2 µM): 1%
- growth inhibition ([13]; at 3.7 µM): 3%
- growth inhibition ([13]; at 11.0 µM): 20%
- growth inhibition ([13]; at 33.0 µM): 79% (active)
- growth inhibition ([13]; at 100.0 µM): 97% (active)
- growth inhibition [14, 16]: 78% (active)
- growth inhibition [14, 17]: 97% (active)
- growth inhibition ([14]; at 50.0 µM): 84% (active)
- growth inhibition ([15]; at 1.2 µM): -14%
- growth inhibition ([15]; at 3.7 µM): -15%
- growth inhibition ([15]; at 11.0 µM): 0%
- growth inhibition ([15]; at 33.0 µM): 78% (active)
- growth inhibition ([15]; at 100.0 µM): 96% (active)
